# PubChem BioAssay (Tox21)
# “And” between values parts separate entries of the source, which are not always exact repeats. Equal entries are not always repeated. Records with an inconclusive call do not appear. More than one record can exist for a structure, and the calls need not agree. The source made the active and inactive calls. The call rests on the fitted dose curve; in most records, active means well fitted cell-killing curve with a large enough effect in the repeat runs; inconclusive means weak or mixed curves, or effect the other way; inactive means no such curve, though single readings can be large or run the other way.
# Experiment: qHTS assay to identify small molecule antagonists of the sonic hedgehog signaling (Shh) pathway - cell viability counter screen (AID 1259367); further: nearly all actives have a fitted effect of over 55% in size
# Details: NIH/3T3 Gli1-Luc viability, CellTiter-Fluor, 24 h; series mostly up to 92.4 µM; viability change, negative = cytotoxic: at the top concentration
# Source text: National Center for Advancing Translational Sciences [NCATS]
# NIH Chemical Genomics Center [NCGC]
# U.S. Environmental Protection Agency [EPA]
# National Institutes of Environmental Health Sciences [NIEHS]
# National Toxicology Program [NTP]
# U.S. Food and Drug Administration [FDA]
# The sonic hedgehog (Shh) pathway is essential for normal embryonic development. Dysregulation of the Shh pathway can cause severe developmental defects in organs. Therefore chemicals that interfere with the pathway are potential developmental toxicants. A cell line designated 3T3Gli1-Luc (DMB/OARSA/CFSAN/FDA, Laurel, MD), a NIH/3T3 derived clone containing stably integrated Gli1-Luc reporter is used to detect chemical interference of the Shh pathway, by changes in the expression of the firefly Luc gene under the control of the Gli1 transcriptional response element. This cell line was used to screen Tox21 libraries for identifying and prioritizing the potential developmental toxicants that interfere Shh pathway. Conditioned medium-stimulated mode was used to screen for chemicals inhibiting Shh signaling. The cytotoxicity of the compounds was tested in parallel by measuring the cell viability using CellTiter-Fluor assay system (Promega, Madison, WI) in the same wells.
# Tox21 Assay Protocol Summary:
# 3T3 Gli1-Luc cells were dispensed at 2,000 per well in 5uL of culture medium into white solid bottom 1536-well plates (Greiner Bio-One, Monroe, NC) using a Multidrop Combi (Thermo Scientific, Waltham, MA) dispenser. The assay plates were incubated at 37 C and 5% CO2 for 4hr, and then 23nL of compounds dissolved in DMSO and positive control were transferred using a Pintool station (Wako, San Diego, CA). The compound transfer was followed by the addition of 1ul conditioned medium or assay buffer using two separate tips of Flying Reagent Dispenser (FRD, Aurora Discovery, San Diego, CA). The assay plates were incubated at 37C and 5% CO2 for 24hr. For viability read, after 23hr of compound treatment, 1uL of CellTiter-Fluor reagent (Promega Corporation, Madison, WI) was added to each well of the assay plates using Flying Reagent Dispenser (FRD, Aurora Discovery, San Diego, CA) and incubated the assay plates at 37C for 1hr. The fluorescence signal was quantified using a ViewLux plate reader (Perkin Elmer, Shelton, CT).
# On the % scale 0 is the no-effect control and ±100 the full control effect; potency means the concentration at half of the fitted maximal effect.
SMILES,"viability change, negative = cytotoxic",Potency
C=CC(=O)OCCOC(=O)C=C,-1.12% (inactive),
CC1(C)CCC[C@]2(C)[C@H]3CCO[C@]3(C)CC[C@@H]12,2.44% (inactive),
COc1cccc(OC)c1C(=O)O,0.945% (inactive),
C[C@H]1NCc2cc(-c3ccc4c(=O)c(C(=O)O)cn(C5CC5)c4c3OC(F)F)ccc21,-2.69% [at 19 µM] (inactive),
COc1cc(C)ccc1O,0.248% (inactive),
Cc1cccc(C)c1NC(=O)c1ccc(N)cc1,3.36% [at 42.5 µM] (inactive),
CC(CO)Oc1ccccc1 (stereo not given),8.85% (inactive),
O=c1[nH]c(=O)n([C@H]2C[C@H](O)[C@@H](CO)O2)cc1F,-1.33% [at 42.5 µM] (inactive),
CCCCCCCCCCCCOCCOCCOCCOCCOCCOCCOCCOCCOCCO,-19.3% [at 42.5 µM] (inactive),
CCN(CCN)c1cccc(C)c1,,inactive
CN(C)c1ccc(C(=C2C=CC(=[N+](C)C)C=C2)c2ccc(N(C)C)cc2)cc1,,9.64 µM (active) and 30.6 µM (active) and 10.6 µM (active)
Nc1nc(N)nc(-c2cc(Cl)ccc2Cl)n1,3.52% [at 42.5 µM] (inactive),
OC[C@@H](O)[C@@H](O)CO,0.813% (inactive),
O=C1NC(=O)[C@@H]2CC=CC[C@H]12,2.81% (inactive),
CC(CCc1ccccc1)NCC(O)c1ccc(O)c(C(N)=O)c1 (stereo not given),,17.2 µM (active)
CN(C)C(=O)COC(=O)Cc1ccc(OC(=O)c2ccc(N=C(N)N)cc2)cc1,-1.62% [at 42.5 µM] (inactive),
C=C(CC)C(=O)c1ccc(OCC(=O)O)c(Cl)c1Cl,,60.7 µM (active) and inactive
O=C(O)c1cc(=O)c2ccccc2o1,4.5% [at 42.5 µM] (inactive),
C[Si](Cl)(c1ccccc1)c1ccccc1,-13.8% (inactive),
O=C(O)Cc1ccc2c(c1)C(=O)c1ccccc1CO2,-0.959% [at 42.5 µM] (inactive),

SMILES,"viability change, negative = cytotoxic",Potency
Cc1cc(-n2nc3ccc(Cl)cc3n2)c(O)c(C(C)(C)C)c1,0.541% [at 42.5 µM] (inactive),
CN(C)Cc1cc(C(C)(C)C)c(O)c(C(C)(C)C)c1,-3.64% (inactive),
CCCCCC(C)OC(=O)COc1ccc(Cl)c2cccnc12 (stereo not given),2.1% (inactive),
COC1=C(OC)C(=O)C(CCCCCCCCCCO)=C(C)C1=O,-5.9% [at 42.5 µM] (inactive),
CCCC(=O)OCOC(=O)C1=C(C)NC(C)=C(C(=O)OC)C1c1cccc(Cl)c1Cl (stereo not given),-12.4% [at 42.5 µM] (inactive),
O=C(O)O,-2.57% [at 8.39 µM] (inactive),
FC(F)(F)c1cccc(Cl)c1,-1.81% (inactive),
COC(=O)c1ccccc1OC,-0.592% (inactive),
c1ccc(C(O[C@@H]2CCCN(CCc3ccc4c(c3)OCO4)C2)c2ccccc2)cc1,-6.79% (inactive),
[Cu+],-6.47% (inactive),
O=C(/C=C/c1ccccc1)OC/C=C/c1ccccc1,2.17% (inactive),
O=S(=O)(O)c1ccc(N=Nc2c(O)ccc3ccccc23)cc1,,27.3 µM (active)
CC(C)CCCCCOC(=O)CCS,3.25% (inactive),
Cc1cccc(C(=O)O)c1O,5.67% [at 42.5 µM] (inactive),
c1ccc(SSc2ccccc2)cc1,0.396% (inactive),
CCCCOC(=O)CO,-0.0408% (inactive),
CCCNCCC,-2.27% (inactive),
CC1(C)[C@@H](O)CC[C@]2(C)[C@H]3C(=O)C=C4[C@@H]5C[C@@](C)(C(=O)O)CC[C@]5(C)CC[C@@]4(C)[C@]3(C)CC[C@@H]12,-1.89% (inactive),
CC(C)(C)c1csc(-c2cc3cc(OCc4ccccc4CC(=O)O)ccc3o2)n1,-14.3% (inactive),
Cc1c(C)c([N+](=O)[O-])c(C(C)(C)C)c([N+](=O)[O-])c1C,-0.702% (inactive),
